# Laboratory results reported in PubChem BioAssay AID1159580 (chemical genetic matrix, 2015).
# The whole screen tested about 5,500 compounds, of which about 2,000 (36%) were called active. Roughly 18% stayed inconclusive and do not appear here. This is one part of the list. Values without a mark were called inactive. No stated cut-off is given here; in the data, active means normalized growth mostly below about 0.91 (no sharp cut-off); inconclusive means no clear call, values can overlap the other calls; inactive means mostly above about 0.92.
# Experiment: chemical genetic growth profiling, strain panel (AID 1159580);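 further: tested at 20 µM; growth read once vehicle control cultures reached saturation at 30 °C; 1 = growth at the plate median or of vehicle wells; lower values mean less growth of the strain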
# Conditions: growth OD
# [1] = S. cerevisiae deletion strains, locus YAL013W, strain DEP1, active compounds read low
# [2] = S. cerevisiae deletion strains, locus YBR229C, strain ROT2, active compounds read low
# [3] = S. cerevisiae deletion strains, locus YCL061C, strain MRC1, active compounds read low
# [4] = S. cerevisiae deletion strains, locus YDL101C, strain DUN1, active compounds read low
# [5] = S. cerevisiae deletion strains, locus YDL134C, strain PPH21, active compounds read low
# [6] = S. cerevisiae deletion strains, locus YDR150W, strain NUM1, active compounds read low
# [7] = S. cerevisiae deletion strains, locus YEL061C, strain CIN8, active compounds read low
# [8] = S. cerevisiae deletion strains, locus YGR078C, strain PAC10, active compounds read low
# [9] = S. cerevisiae deletion strains, locus YHR030C, strain SLT2, active compounds read low
# [10] = S. cerevisiae deletion strains, locus YHR087W, strain rtc3, active compounds read low
# [11] = S. cerevisiae deletion strains, locus YJR043C, strain POL32, active compounds read low
# [12] = S. cerevisiae deletion strains, locus YJR075W, strain HOC1, active compounds read low
# [13] = S. cerevisiae deletion strains, locus YKL190W, strain CNB1, active compounds read low
# [14] = S. cerevisiae deletion strains, locus YLR039C, strain RIC1, active compounds read low
# [15] = S. cerevisiae deletion strains, locus YLR058C, strain SHM2 (second series), active compounds read low
# [16] = S. cerevisiae deletion strains, locus YLR085C, strain ARP6, active compounds read low
# [17] = S. cerevisiae deletion strains, locus YLR262C, strain YPT6, active compounds read low
# [18] = S. cerevisiae deletion strains, locus YML094W, strain GIM5, active compounds read low
# [19] = S. cerevisiae deletion strains, locus YMR219W, strain ESC1, active compounds read low
# [20] = S. cerevisiae deletion strains, locus YMR263W, strain SAP30, active compounds read low
# [21] = S. cerevisiae deletion strains, locus YNL153C, strain GIM3, active compounds read low
# [22] = S. cerevisiae deletion strains, locus YNL298W, strain CLA4 (second series), active compounds read low
# [23] = S. cerevisiae deletion strains, locus YNL322C, strain KRE1, active compounds read low
# [24] = S. cerevisiae deletion strains, locus YNR030W, strain Alg12, active compounds read low
# [25] = S. cerevisiae deletion strains, locus YPL055C, strain LGE1, active compounds read low
# [26] = S. cerevisiae deletion strains, locus YPL241C, strain CIN2, active compounds read low
# [27] = S. cerevisiae deletion strains, locus YPR135W, strain CTF4, active compounds read low
# [28] = S. cerevisiae strains, strain wild type, active compounds read low
# [29] = S. cerevisiae deletion strains, locus YJL187C, strain SWE1, active compounds read low
smiles,measurement,setting,value
O=C(O)CC(CC(=O)Nc1ccc(I)cc1F)c1ccc(C(F)(F)F)cc1 (stereo not given),normalized growth,[1],0.99
same,normalized growth,[2],0.99
same,normalized growth,[3],0.978
same,normalized growth,[4],0.985
same,normalized growth,[5],0.981
same,normalized growth,[6],0.972
same,normalized growth,[7],1
same,normalized growth,[8],1
same,normalized growth,[9],1
same,normalized growth,[10],0.981
same,normalized growth,[11],1
same,normalized growth,[12],0.943
same,normalized growth,[13],1.01
same,normalized growth,[14],1.02
same,normalized growth,[15],0.975
same,normalized growth,[16],1
same,normalized growth,[17],1.02
same,normalized growth,[18],0.989
same,normalized growth,[19],0.984
same,normalized growth,[20],0.969
same,normalized growth,"S. cerevisiae deletion strains, locus YNL128W, strain TEP1, active compounds read low",0.995
same,normalized growth,[21],1.01
same,normalized growth,[22],1.05
same,normalized growth,[23],0.973
same,normalized growth,[24],0.927
same,normalized growth,[25],0.968
same,normalized growth,[26],0.986
same,normalized growth,[27],1.03
same,normalized growth,[28],1
O=C(NCc1nc(-c2ccc(C(F)(F)F)cc2)no1)Nc1ccc(F)cc1F,normalized growth,[1],1.01
same,normalized growth,[2],0.987
same,normalized growth,[4],0.975
same,normalized growth,[5],0.857 (active)
same,normalized growth,[6],1.03
same,normalized growth,[7],0.996
same,normalized growth,[8],0.996
same,normalized growth,[9],1.07
same,normalized growth,[10],0.973
same,normalized growth,[29],0.997
same,normalized growth,[11],1
same,normalized growth,[12],0.967
same,normalized growth,[13],1.01
same,normalized growth,[14],0.981
same,normalized growth,[15],1.01
same,normalized growth,[16],1.04
same,normalized growth,[17],1.02
same,normalized growth,[18],0.968
same,normalized growth,[19],1
same,normalized growth,"S. cerevisiae deletion strains, locus YMR307W, strain GAS1, active compounds read low",0.894
same,normalized growth,[21],0.987
same,normalized growth,[22],1.03
same,normalized growth,[23],1.02
same,normalized growth,[24],0.988
same,normalized growth,[25],0.846
same,normalized growth,[26],0.966
same,normalized growth,[27],1.01
same,normalized growth,[28],1.02
FC(F)(F)c1cc(-n2c(CCc3nc(-c4ccc(Cl)cc4)no3)n[nH]c2=S)cc(C(F)(F)F)c1,normalized growth,[1],0.996
same,normalized growth,[2],0.991
same,normalized growth,[3],0.985
same,normalized growth,[4],0.946
same,normalized growth,[6],0.867
same,normalized growth,[7],1.04
same,normalized growth,[8],0.963
same,normalized growth,"S. cerevisiae deletion strains, locus YGR229C, strain SMI1, active compounds read low",0.991
same,normalized growth,[9],0.993
same,normalized growth,[10],1.03
same,normalized growth,[29],1.01
same,normalized growth,[11],0.978
same,normalized growth,[12],0.978
same,normalized growth,[14],1.05
same,normalized growth,[15],1.01
same,normalized growth,[16],0.97
same,normalized growth,[17],1.02
same,normalized growth,[18],1.03
same,normalized growth,[19],0.994
same,normalized growth,[20],0.957
same,normalized growth,[21],0.95
same,normalized growth,[22],0.981
same,normalized growth,[23],0.989
same,normalized growth,[24],0.975
same,normalized growth,"S. cerevisiae deletion strains, locus YOL006C, strain TOP1, active compounds read low",0.994
same,normalized growth,[25],0.994
same,normalized growth,[26],0.965
same,normalized growth,[27],0.879
